Assay outcomes: PubChem, National Center for Advancing Translational Sciences (NCATS)
Compounds with a hit are over-represented: about 18% of the library has one in this group of screens.
CtBP-E1A blk = blocks the CtBP interaction with E1A; AlphaScreen GST-E1A/His-CtBP binding, 1536-well; active compounds read low; activity change, % (test concentration not listed); hit rate 0.49% among 340,000; AID 651724; in the data active = activity change below about -65%; inconclusive = mostly about -30% to -63%
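Protein mix (5X: 125 nM each GST-E1A, His-CtBP) was incubated with pinned compound 2 h at 37 deg C in dark, in 50 mM Tris pH 8.0 buffer with 300 mM NaCl. Glutathione donor and nickel acceptor beads followed; AlphaScreen signal read after 1 h.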
TDP1 inh = blocks human tyrosyl-DNA phosphodiesterase 1. Q9NUW8. recombinant TDP1, AlphaScreen DNA substrate cleavage. Potency, µM (top dose mostly 130 µM), actives largely listed as inhibitors. hit rate 0.28% among 350,000. AID 485290; also: nearly all actives have a fitted effect of over 40% in size
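Tdp1 1 nM final; 15 min RT w/ cpd; substrate 15 nM, 5 min; beads 10 ug/ml, 10 min; AlphaScreen read. Neg ctrl: no enzyme.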
DT40 TDP1 CPT = DT40-hTDP1 cell growth loss with CPT; chicken DT40 Tdp1-/-;hTDP1 cells + 20 nM CPT, ATP luminescence, 48 h; Potency, µM (doses to about 46.2 µM), actives largely listed as inhibitors; hit rate 12% among 420,000; AID 686979; also: nearly all actives have a fitted effect of over 55% in size
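Chicken DT40 Tdp1-/- cells complemented with human TDP1, 400 cells/well, exposed to compounds plus 20 nM camptothecin for at least 48 h at 37 C; viability read as ATP content by CellTiter-Glo luminescence.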
Six1-Eya2 inh = inhibitors of human Six1/Eya2 interaction. Q15475+O00167. AlphaScreen GST-Six1/His-Eya2 binding, biochemical; active compounds read low. activity change, % (test concentration not listed). hit rate 0.56% among 360,000. AID 651725; in the data active = activity change below about -65%; inconclusive = mostly about -30% to -63%
Target sequence (O00167 whole entry, looked up): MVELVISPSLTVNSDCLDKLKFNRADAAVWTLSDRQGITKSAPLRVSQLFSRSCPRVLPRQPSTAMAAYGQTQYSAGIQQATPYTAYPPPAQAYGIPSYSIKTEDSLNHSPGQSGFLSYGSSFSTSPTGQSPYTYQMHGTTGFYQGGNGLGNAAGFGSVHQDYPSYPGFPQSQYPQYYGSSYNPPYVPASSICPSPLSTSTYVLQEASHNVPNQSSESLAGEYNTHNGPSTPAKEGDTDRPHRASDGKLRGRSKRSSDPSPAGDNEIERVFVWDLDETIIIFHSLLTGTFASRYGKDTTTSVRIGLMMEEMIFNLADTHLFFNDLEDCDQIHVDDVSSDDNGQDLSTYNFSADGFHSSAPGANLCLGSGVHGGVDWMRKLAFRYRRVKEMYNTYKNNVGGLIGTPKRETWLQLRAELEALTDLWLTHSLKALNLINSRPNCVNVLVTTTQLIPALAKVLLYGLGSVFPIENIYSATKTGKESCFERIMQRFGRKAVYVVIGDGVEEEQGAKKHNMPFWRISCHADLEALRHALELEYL
Target sequence (Q15475 whole entry, looked up): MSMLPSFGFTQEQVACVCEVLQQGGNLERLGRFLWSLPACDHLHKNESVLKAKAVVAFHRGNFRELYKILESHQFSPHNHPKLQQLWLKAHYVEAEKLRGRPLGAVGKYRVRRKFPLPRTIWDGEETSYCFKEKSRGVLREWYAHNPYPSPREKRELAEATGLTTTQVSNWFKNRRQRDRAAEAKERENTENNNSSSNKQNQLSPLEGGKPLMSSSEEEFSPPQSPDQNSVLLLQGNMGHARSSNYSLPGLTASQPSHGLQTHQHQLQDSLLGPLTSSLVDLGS
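Compounds are tested against tagged Six1 and Eya2 proteins bridged by glutathione donor and nickel acceptor beads; after a one-hour incubation at 37 °C without light, AlphaScreen emission is recorded.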
DT40 TDP1 no CPT = qHTS for Inhibitors of human tyrosyl-DNA phosphodiesterase 1 (TDP1): qHTS in cells in absence of CPT; Potency, µM (highest dose often 46.2 µM), actives largely listed as inhibitors; hit rate 15% among 420,000; DT40 Tdp1-/- hTDP1 cells, no CPT, ATP luminescence, 48 h; AID 686978, 2013; also: nearly all actives have a fitted effect of over 55% in size
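Cells were dispensed at 400 per well, compounds added by pin tool, plates incubated ≥48 hr at 37 °C, then CellTiter-Glo added for 30 min at room temperature before luminescence reading. Line: DT40 Tdp1-/- complemented with hTDP1; camptothecin omitted.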
IL1B secr inh = blocks inflammasome-driven IL-1 beta release; THP-1 LPS/ATP IL-1B secretion, AlphaLISA, 16 h; active compounds read low; hit rate 4.7% among 360,000; activity change, % at 57.5 µM; in the data active = activity change below about -50%; inconclusive = mostly about -30% to -49%
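THP-1 cells pretreated 1 hr with compounds (up to 57.5 uM final), then stimulated with LPS (250 ng/mL final) plus ATP (1.25 mM final); secreted IL-1B measured by AlphaLISA after 16 hr, decreased signal indicating inhibition.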
A number is an active result; – = inactive; ? = inconclusive; · = no result shown. Unless noted, calls follow the shape of the dose curve; as a rule, active = well fitted curve in the direction sought with a large enough effect; inconclusive = small, poorly fitted or top-dose-only effect, or another doubt; inactive = no such curve, though single readings can be large; an effect the other way counts as inactive or inconclusive.

SMILES	CtBP-E1A blk	TDP1 inh	DT40 TDP1 CPT	Six1-Eya2 inh	DT40 TDP1 no CPT	IL1B secr inh
O=C(Nc1cccc(F)c1)c1cc(S(=O)(=O)N2CCOCC2)ccc1N1CCCC1	·	–	–	–	–	–
CCCNC(=O)c1ccc(-n2c(-c3ccccc3)cc3c2CCCCC3)cc1	·	–	18µM	·	21µM	·
N#CCSc1nnc(COc2cccc3ccccc23)n1-c1ccccc1	–	–	16.4µM	–	20.6µM	-67.8
Cc1ccc(C)c(N2CCN(CCN3CCCCC3)CC2)c1	·	·	–	–	?	–
O=S(=O)(Nc1cccc2ncccc12)c1cccc(C(F)(F)F)c1	·	–	?	–	9.2µM	–
CC(=O)c1ccc(Nc2nc(-c3ccccc3)nc3ccccc23)cc1	–	·	?	–	20.6µM	-60.0
CCOC(=O)C1CCCN(C(=O)c2ccc3c(c2)N(Cc2ccccc2)C(=O)c2ccccc2S3=O)C1 (stereo not drawn)	–	–	?	–	18.4µM	–
CN(C)CCCN(C(=O)COc1ccccc1)c1nc2ccc(Cl)cc2s1	–	–	?	–	?	-51
CCc1ccc(NC(=O)CSc2cn(CC(=O)N3CCOCC3)c3ccccc23)cc1	·	–	–	·	?	·
N#Cc1ccc(C(=O)OCCc2cc3ccccc3c(=O)o2)cc1	–	–	–	–	–	–
COc1cc(NC(=O)c2ccnc(N)c2)cc(C(=O)Nc2cccc(C(F)(F)F)c2)c1	–	–	23.1µM	–	20.6µM	–
CCOC(=O)c1c(-c2ccccc2)oc2ccc(OCC(=O)O)cc12	·	·	–	?	–	–
O=S(=O)(c1cccc(Cl)c1Cl)N1CCN(C(=S)NCCCN2CCOCC2)CC1	–	?	?	–	21µM	-74
CCN1C(=O)[C@H]2[C@H]3CN=C(SCc4ccc(C#N)cc4)N3[C@@](CC)(C(=O)OC)[C@H]2C1=O	–	–	–	–	–	–
C=CC[C@@H](CC(=O)OC(C)(C)C)C(=O)OC[C@@H]1CCCN1C(=O)[C@@H](CC=C)CC(=O)N[C@H](CO)Cc1ccccc1	–	–	23µM	–	?	–
Cc1[nH][nH]c(=O)c1[C@@H](c1ccccc1[N+](=O)[O-])C(C#N)C#N	–	–	?	–	–	–
Cc1ccc(Cn2c(CCNC(=O)c3cccc(C)c3)nc3ccccc32)cc1	·	–	18µM	·	?	·
Cc1cccc(NC(=O)C(=O)NCC(c2cccnc2)N2CCOCC2)c1 (stereo not drawn)	·	–	–	·	–	·
CSc1cc(/C=N/O)c(SC)s1	–	–	–	–	?	–
COc1ccc2c(c1)C(=NNC(=O)c1ccccn1)c1cc(OC)ccc1-2	–	–	4.61µM	–	2.59µM	–
O=[N+]([O-])c1nn(-c2ccc(Cl)cc2)n(O)c1=NCc1ccncc1	–	–	5.2µM	–	10µM	?
CCc1ccc(Nc2sc(C(=O)c3ccc(F)cc3)c(N)c2S(=O)(=O)c2ccccc2)cc1	·	–	?	·	?	·
Cc1ccccc1-n1nc(CO)c(C(=O)NCC(c2ccccc2)c2ccccc2)n1	·	–	?	·	21µM	·
COc1ccc(NC(=O)CSc2nnc(C3CCCCC3)n2-c2ccccc2)cc1	–	–	15µM	–	18µM	–
CCCCCCCCC[n+]1cccc2c3ccccc3ccc21	–	–	0.58µM	–	0.46µM	–
SMILES	CtBP-E1A blk	TDP1 inh	DT40 TDP1 CPT	Six1-Eya2 inh	DT40 TDP1 no CPT	IL1B secr inh
O=C(CSc1nnc(-c2ccco2)o1)c1ccc(O)cc1O	–	–	?	–	?	–
CCN1CCN(C(=O)C2CCCN(S(=O)(=O)c3cccc4nsnc34)C2)CC1 (stereo not drawn)	–	–	–	–	–	–
O=C(C1CCCN(S(=O)(=O)c2cccc3cccnc23)C1)N1CCN(c2ccccc2F)CC1 (stereo not drawn)	–	–	23µM	–	15µM	–
COc1ccc(NC(=S)Nc2ccc3nsnc3c2)cc1	–	–	6.5µM	–	18µM	–
CCN1CCCC1CNS(=O)(=O)c1ccc(F)c(Cl)c1 (stereo not drawn)	–	·	–	–	–	–
COc1ccc(NC(=O)Cn2nc3c(cc2=O)CCCC3)cc1Cl	·	–	–	·	–	·
CCCC(=O)Nc1cc(OC)c(NC(=S)Nc2ccc(CC)cc2)cc1OC	–	·	–	–	16µM	–
CCOCC(=O)N1CCC(Cc2ccccc2)CC1	·	–	–	–	–	–
Cc1cc(Nc2ccc(Br)c(C)c2)n2nc(-c3ccco3)nc2n1	·	–	?	·	21µM	·
Cc1cc(C)cc(NS(=O)(=O)c2ccc3[nH]cc(C(=O)NC4CCCCC4)c(=O)c3c2)c1	·	–	23µM	·	16µM	·
CC(C)[C@H](NC(=O)[C@@H]1CSC2c3ccccc3C(=O)N21)C(=O)NC1CCCC1 (stereo partly drawn)	·	–	?	–	?	–
CCSC1=C(C#N)C(c2ccccc2Cl)C(C(=O)c2cccs2)C(O)(C(F)(F)F)N1 (stereo not drawn)	–	–	?	–	?	–
COc1ccc(CCNC(=O)c2cc(-c3ccccn3)nc3c(Cl)cccc23)cc1OC	–	–	–	–	?	–
CCCCn1c(-c2nonc2N)nc2ccccc21	–	–	?	–	?	–
COc1ccc(CCNc2ccncn2)cc1	–	–	9.2µM	–	15µM	–
CCOC1=C2CN(S(=O)(=O)c3ccc(C)cc3)C(c3cccc(Cl)c3)CC2NC(c2ccccc2)C1 (stereo not drawn)	–	·	18µM	–	?	–
Cc1cccc(N2CC(C(=O)O)CC2=O)c1C (stereo not drawn)	–	–	–	–	–	–
CCOC(=O)c1ccc(NC(=O)C2CCCN(S(=O)(=O)c3ccc(F)cc3)C2)cc1 (stereo not drawn)	–	–	?	–	23.1µM	-64.3
O=C(Nc1nc(-c2cc(F)ccc2F)cs1)C1=NN(c2ccccc2)C(=O)CC1	–	–	?	–	?	–
O=C(NCc1ccco1)c1ccc(Cn2cc([N+](=O)[O-])cn2)o1	–	–	–	–	–	–
CCCCCCC[n+]1ccc(/C=C/c2c(C)[nH]c3ccccc23)cc1	·	·	0.316µM	·	0.316µM	·
CSc1ncc(C(=O)Nc2ccc(C)c(Cl)c2)c(-c2ccccc2)n1	·	–	23µM	·	?	·
Cn1nc(CC(=O)Nc2ccc3c(c2)CCC3)c2ccccc2c1=O	–	–	3.3µM	–	1.6µM	–
Cn1c(/C=C/c2cccc(Br)c2)nc2ccccc2c1=O	–	·	29.1µM	–	?	–
COc1ccc(C(=O)NNc2ccccc2)cc1	–	–	–	–	–	–
COc1ccc(S(=O)(=O)N2CCC3CC2c2cc(-c4ccc5c(c4)OCO5)ccc23)cc1 (stereo not drawn)	–	·	?	–	–	–
